Results from PubChem BioAssay AID686978 (National Center for Advancing Translational Sciences (NCATS), 2013).
Hit rate of the full screen: of about 420,000 compounds, about 64,000 (15%) were called active. About 27% were inconclusive and are not listed. The call rests on the fitted dose curve; in most records, active means well fitted inhibition curve with a large enough effect; inconclusive means small, poorly fitted or top-dose-only effect; inactive means flat fitted curve, though single readings scatter. The list is a sample of the results. Peptide text beside a SMILES is read from it.

experiment: qHTS for Inhibitors of human tyrosyl-DNA phosphodiesterase 1 (TDP1): qHTS in cells in absence of CPT; conditions: DT40 Tdp1-/- hTDP1 cells, no CPT, ATP luminescence, 48 h; activity change, negative = growth inhibition: at 46.2 µM (top of the series); further: nearly all actives have a fitted effect of over 55% in size
Outline: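 Compound effects on proliferation are scored in DT40 Tdp1-/-;hTDP1 cells in the absence of CPT. ATP levels (CellTiter-Glo luminescence) are recorded after a ≥48 hr, 37 °C incubation.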
On the % scale 0 is the no-effect control and ±100 the full control effect; potency means the concentration at half of the fitted maximal effect.

SMILES	activity change, negative = growth inhibition	Potency
Cc1cc([N+](=O)[O-])c(N2CCC[C@@H]2C(=O)O)c([N+](=O)[O-])c1	-16.3% (inactive)	–
CC1Cc2ccccc2N1S(=O)(=O)c1ccc(Cl)nc1 (stereo not given)	-14.7% (inactive)	–
O=C(Cn1cnc2c(OCc3ccccc3)ncnc21)NCCCn1ccnc1	-4.68% (inactive)	–
COC(=O)C1=C(O)/C(=C/c2ccc(OCC(=O)Nc3ccccc3)cc2)N=C1C	-2.77% (inactive)	–
CCc1ccc(C(=O)NN=C2CCCCCC2)s1	5.13% (inactive)	–
CC(C)CCNc1nc(N2CCCC2)c2c(c1C#N)CCN(C)C2	–	23.1 µM (active)
CCc1ccccc1NC(=O)CSc1nnc(-c2ccncc2)o1	-5.21% (inactive)	–
Cc1ccc(CN2CCC(n3nccc3NC(=O)CCCc3ccccc3)CC2)o1	-21.2% (inactive)	–
CCN(CC)c1ccc([N+](=O)[O-])cc1C(=O)O	-14.5% (inactive)	–
COc1ccc(C)cc1S(=O)(=O)Nc1cc2c3c(c1)CCC(=O)N3CCC2	-20.7% (inactive)	–
N=c1n(Cc2ccc(Cl)cc2)c2ccccc2n1CC(O)c1ccco1 (stereo not given)	–	5.8 µM (active)
CCC(C)(C)n1nnnc1C(c1ccccc1OC)N1CCSCC1 (stereo not given)	-21% (inactive)	–
CC[C@H](C)CCCCC(=O)N[C@@H](CCN)C(=O)N[C@H](C(=O)N[C@@H](CCN)C(=O)N[C@H]1CCNC(=O)[C@@H]([C@H](C)O)NC(=O)[C@H](CCN)NC(=O)[C@H](CCN)NC(=O)[C@H](CC(C)C)NC(=O)[C@@H](CC(C)C)NC(=O)[C@H](CCN)NC1=O)[C@@H](C)O (HELM PEPTIDE1{[CC[C@H](C)CCCCC(=O)[*:2]].[Dab].T.[Dab].[Dab].[Dab].[dL].L.[Dab].[Dab].[dT]}$PEPTIDE1,PEPTIDE1,5:R3-11:R2$$$V2.0)	-14% [at 21.1 µM] (inactive)	–
COC(=O)CC1=NN(c2ccccc2)C(=O)C1	1.46% (inactive)	–
C/C(=N\Nc1ccc([N+](=O)[O-])cc1)c1ccc(-n2nncc2C(C)(C)C)cc1	-23.8% (inactive)	–
CCOc1ccccc1NC(=O)Cc1cccs1	-17.5% (inactive)	–
O=C(O)/C=C/c1ccc2c(c1)OCCO2	2.37% (inactive)	–
Cc1nn(-c2ccccc2)c(Cl)c1/C=C/C(=O)c1ccc(O)cc1	–	16.4 µM (active)
O=C(c1cc(COc2c(F)cccc2F)on1)N1CCSCC1	-1.53% (inactive)	–
COc1cc2c(cc1OC)C(C(=O)Nc1cc(C)c(OC)c(C)c1)CC(=O)N2 (stereo not given)	-8.04% (inactive)	–
C=C1C2C[C@H](O)C(C)(C)[C@@]2(O)[C@H](O)C[C@]23C[C@@](C)(O)[C@H](CC[C@H]12)[C@H]3O (stereo not given in full)	12.3% (inactive)	–
C/C(=N\NC(=O)Cc1ccc(Cl)cc1)c1ccccn1	–	2.31 µM (active)

SMILES	activity change, negative = growth inhibition	Potency
COc1ccc(CNC(=O)CSc2n[nH]c(N)n2)cc1OC	-13.1% (inactive)	–
Cc1cc(C)c2nc(NC(=O)C3CCCO3)sc2c1 (stereo not given)	-22.2% (inactive)	–
Cc1ccc(Cl)cc1NC(=O)c1ccccn1	-1.57% (inactive)	–
COc1ccccc1NC(=O)c1oc2ccccc2c1NC(=O)COc1ccccc1OC	-16.2% (inactive)	–
CCC(C)Sc1nnc(-c2c[nH]c3ccccc23)n1CCOC (stereo not given)	-25.8% (inactive)	–
COc1cc2ccccc2cc1C(=O)Nc1ccc(NC(=O)c2cccs2)cc1	–	20.6 µM (active)
C=CCOC(=O)C1=C(C)NC(SCC(=O)OCC)=C(C#N)C1c1ccc(C)cc1 (stereo not given)	-15.5% (inactive)	–
CN(C)N(C)C(=O)C(O)(c1ccccc1)c1ccccc1	-0.464% (inactive)	–
Cc1ccc(-c2cn3c(n2)sc2cc(C(=O)NCc4cccs4)ccc23)c(C)c1	–	18.4 µM (active)
CSc1ncc(Sc2ccccc2)c(C(=O)O)n1	2.57% (inactive)	–
COc1cc(C2C(C#N)=C(C)NC3=C2C(=O)CC(C)(C)C3)ccc1O (stereo not given)	-9.8% (inactive)	–
O=C(OCCN=C1NS(=O)(=O)c2ccccc21)c1cccc([N+](=O)[O-])c1	-22.8% (inactive)	–
CCOC(=O)N1CCC(NC(=O)c2cnn3ccccc23)CC1	-5.98% (inactive)	–
CC(=O)c1ccc(NC(=O)Cn2c(=O)oc3ccccc32)cc1	-10.3% (inactive)	–
COc1ccc(C(=O)OCC(=O)NCC2CCCCC2)cc1S(=O)(=O)N1CCCc2ccccc21	-23.6% (inactive)	–
Cc1ccc(C)c(S(=O)(=O)n2nc(C)c(S(=O)(=O)N3CCC(C)CC3)c2C)c1	-22.5% (inactive)	–
CCOc1ccc(/C=C(\C#N)c2nc3ccccc3c(=O)[nH]2)cc1OC	-28% (inactive)	–
Cc1cc(C)cc(NC(=O)CSc2nc3nccnc3c(=O)n2CCc2c[nH]c3ccccc23)c1	–	7.31 µM (active)
O=C(c1cn2ccccc2n1)N1CCc2c([nH]c3ccccc23)C1c1ccccn1 (stereo not given)	-8.01% (inactive)	–
COc1ccc(/C=C2/C(=O)N(c3ccccc3)N=C2C)c(OC)c1	9.93% (inactive)	–
CC1C(=O)Nc2ccccc2N1C(=O)c1ccc(F)cc1F (stereo not given)	-0.847% (inactive)	–
O=[N+]([O-])c1ccc(NC(=S)N2CCN(c3ccccn3)CC2)cc1	–	11.6 µM (active)

SMILES	activity change, negative = growth inhibition	Potency
Cc1ccc(NC(=O)NC(=O)N(C2CCCCC2)S(=O)(=O)c2ccccc2)cc1	-29.9% (inactive)	–
CCC1CCCCN1C(=O)CSc1nc(C)cc(C)n1 (stereo not given)	1.91% (inactive)	–
CCOC(=O)Cc1csc(NC(=O)COc2ccc3c(C)cc(=O)oc3c2)n1	-22.8% (inactive)	–
CN(C(=O)CC1C(=O)NCCN1Cc1ccc(F)cc1Cl)C1CCCCC1 (stereo not given)	0.124% (inactive)	–
COC(=O)c1c(C(=O)OC)c(-c2cccc(C)c2)n2c1CS(=O)C2 (stereo not given)	-0.626% (inactive)	–
C=CC(COCc1ccccc1)N(CC(=O)OC)S(=O)(=O)c1cc(Br)ccc1OC (stereo not given)	–	25.9 µM (active)
CS(=O)(=O)N1CCc2nc(-c3ccccc3)sc2C1	2.11% (inactive)	–
S=C(NCC1COc2ccccc2O1)Nc1ccc(Br)cc1 (stereo not given)	–	23.1 µM (active)
O=C(COC(=O)c1ccc2c(c1)OCCO2)NCc1ccccc1Cl	-9.9% (inactive)	–
O=C(COc1cc2oc(=O)c3c(c2cc1Cl)CCC3)NCCCN1CCOCC1	1.09% (inactive)	–
Cn1cccc1C(=O)N1CCC[C@@]2(CCN(Cc3nccs3)C2)C1	-6.43% (inactive)	–
COC(=O)[C@H](Cc1ccccc1)NC(=O)Nc1ccc(OC)cc1	-9.61% (inactive)	–
COC(=O)COc1cccc2c(=O)n(CC(=O)NCCc3ccc(OC)c(OC)c3)ccc12	-6.18% (inactive)	–
Cc1ccc(S(=O)(=O)c2nc(-c3cccs3)oc2N2CCCCC2)cc1	–	23.1 µM (active)
COc1ccc(C(=O)c2c(C)oc3cc([N+](=O)[O-])c(O)c([N+](=O)[O-])c23)cc1	-19.1% (inactive)	–
C=CCNc1scc(-c2ccccc2)[n+]1CC=C	-27.5% (inactive)	–
Cc1cc2cc3n(c2nn1)N=C(Cl)CC3	–	11.6 µM (active)
CSCc1nnc(NC(=O)c2ccc(S(=O)(=O)N3CCCCC3C)cc2)o1 (stereo not given)	–	20.6 µM (active)
Cc1ccc(C(=O)N/C(=C\c2ccco2)C(=O)N2CCSCC2)cc1C	2.18% (inactive)	–
NC(=S)c1ccc(C(N)=S)o1	-1.35% (inactive)	–
CC(=O)Nc1ccc(NC(=O)COc2ccc(-c3ccccc3)cc2)cc1	-0.864% (inactive)	–
